Key:
Assay in all cases: HT-SELEX; 20 mM HEPES pH 7, 140 mM KCl, 5 mM NaCl, 1 mM K2HPO4, 2 mM MgSO4, 100 uM EGTA, ZnSO4, 0.1% Tween20; room temperature, 1 h; high values mean tight binding
Conditions in all cases: protein: ivt; tags: eGFP (N-terminal); dsDNA, one strand shown
ZNF721 full-length = ZNF721 full-length (Homo sapiens, UniProt Q8TF20-2 1-923)
Summary of the method: (§1)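 A tagged transcription factor, either full-length or its DNA-binding-domain fragment, was made in HEK293 lysate or cell-free extract, immobilised on beads and incubated with a randomized 40-base DNA library for 1 h at room temperature in HEPES/KCl low-stringency buffer containing Tween20. Washed beads were heat-eluted, and the bound DNA was PCR-amplified over successive cycles and Illumina-sequenced at ~3 million 60 bp reads per sample. The binding signal is the relative k-mer count in selected reads, where a higher value means tighter binding.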

ZNF721 DBD1 = ZNF721 DBD1 (Homo sapiens, UniProt Q8TF20-2 29-461)
Summary of the method: as §1

ZNF721 DBD2 = ZNF721 DBD2 (Homo sapiens, UniProt Q8TF20-2 395-923)
Summary of the method: as §1

Chain of ZNF721 DBD2 (Q8TF20 383-911): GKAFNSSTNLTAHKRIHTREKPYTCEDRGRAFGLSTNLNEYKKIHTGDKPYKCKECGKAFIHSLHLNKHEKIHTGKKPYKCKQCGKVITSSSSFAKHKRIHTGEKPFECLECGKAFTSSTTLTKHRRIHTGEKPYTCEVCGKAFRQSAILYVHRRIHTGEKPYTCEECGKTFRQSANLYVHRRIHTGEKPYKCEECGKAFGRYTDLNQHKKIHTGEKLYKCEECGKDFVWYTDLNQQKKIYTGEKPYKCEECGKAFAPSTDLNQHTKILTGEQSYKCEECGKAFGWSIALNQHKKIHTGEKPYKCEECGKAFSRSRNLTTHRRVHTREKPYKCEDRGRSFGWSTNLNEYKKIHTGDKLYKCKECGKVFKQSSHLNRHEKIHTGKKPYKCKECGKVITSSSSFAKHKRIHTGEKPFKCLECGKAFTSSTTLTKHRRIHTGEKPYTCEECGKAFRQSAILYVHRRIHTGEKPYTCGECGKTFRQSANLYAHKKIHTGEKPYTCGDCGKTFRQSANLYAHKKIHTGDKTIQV
Chain of ZNF721 full-length (Q8TF20 other isoform, or with tags, fused parts or gaps): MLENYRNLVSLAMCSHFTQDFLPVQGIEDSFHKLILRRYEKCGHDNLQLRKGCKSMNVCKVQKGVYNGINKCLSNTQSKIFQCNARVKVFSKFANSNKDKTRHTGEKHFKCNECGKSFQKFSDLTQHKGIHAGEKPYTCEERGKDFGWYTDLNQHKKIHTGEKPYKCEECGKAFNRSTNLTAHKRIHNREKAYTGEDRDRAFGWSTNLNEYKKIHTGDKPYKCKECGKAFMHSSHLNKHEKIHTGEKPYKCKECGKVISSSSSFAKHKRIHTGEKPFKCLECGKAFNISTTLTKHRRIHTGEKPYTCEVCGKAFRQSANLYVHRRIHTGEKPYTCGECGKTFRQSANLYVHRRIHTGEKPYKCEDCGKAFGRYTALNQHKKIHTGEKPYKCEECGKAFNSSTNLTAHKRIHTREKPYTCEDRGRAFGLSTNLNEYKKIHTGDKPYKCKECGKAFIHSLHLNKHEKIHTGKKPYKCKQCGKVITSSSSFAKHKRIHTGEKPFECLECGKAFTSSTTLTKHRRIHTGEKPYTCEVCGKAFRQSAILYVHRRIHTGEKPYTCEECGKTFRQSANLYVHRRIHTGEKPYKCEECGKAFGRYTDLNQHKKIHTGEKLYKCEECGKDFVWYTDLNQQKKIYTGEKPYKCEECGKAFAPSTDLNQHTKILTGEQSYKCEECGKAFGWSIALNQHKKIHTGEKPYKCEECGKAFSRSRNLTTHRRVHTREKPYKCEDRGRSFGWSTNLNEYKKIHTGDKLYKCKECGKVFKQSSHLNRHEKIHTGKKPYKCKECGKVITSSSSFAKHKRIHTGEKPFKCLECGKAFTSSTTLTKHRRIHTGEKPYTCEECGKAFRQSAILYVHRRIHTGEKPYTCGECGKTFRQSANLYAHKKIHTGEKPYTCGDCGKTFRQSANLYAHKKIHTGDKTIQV
Chain of ZNF721 DBD1 (Q8TF20 17-449): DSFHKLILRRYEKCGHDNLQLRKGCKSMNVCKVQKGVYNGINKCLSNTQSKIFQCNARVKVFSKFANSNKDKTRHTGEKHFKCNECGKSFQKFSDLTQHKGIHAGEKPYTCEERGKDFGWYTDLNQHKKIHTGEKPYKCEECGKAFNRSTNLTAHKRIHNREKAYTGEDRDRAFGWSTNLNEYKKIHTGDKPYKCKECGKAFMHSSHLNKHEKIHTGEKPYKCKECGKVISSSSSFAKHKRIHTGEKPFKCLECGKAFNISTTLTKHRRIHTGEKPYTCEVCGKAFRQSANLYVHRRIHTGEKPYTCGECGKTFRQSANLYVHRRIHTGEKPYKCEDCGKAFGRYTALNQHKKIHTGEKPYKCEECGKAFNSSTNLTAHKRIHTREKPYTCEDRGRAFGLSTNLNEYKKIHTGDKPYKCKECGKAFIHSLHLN

Sequence | binding signal (ZNF721 full-length) [relative 10-mer count] | binding signal (ZNF721 DBD1) [relative 10-mer count] | binding signal (ZNF721 DBD2) [relative 10-mer count]
GCCCTCCCCC | 0.163 | 0.00716 | 0.00911
CCCACCCAGC | 0.106 | 0.00307 | 0.003
CACCCCGCCC | 0.205 | 0.00656 | 0.003
CCCTCACCCC | 0.193 | 0.00862 | 0.00276
AAAAAAGAAG | 0.101 | 0.0198 | 0.0207
CTCCCCCCCC | 0.158 | 0.00761 | 0.003
CCCAAACCCC | 0.109 | 0.00298 | 0.00168
CCCGCCACCC | 0.304 | 0.0125 | 0.00252
CCCCACCCAC | 0.337 | 0.0124 | 0.00587
CGCCACCCCA | 0.135 | 0.00358 | 0.00192
CCCCCGCCAC | 0.176 | 0.00679 | 0.0036
GCACCACCCC | 0.103 | 0.00358 | 0.00815
CATCCCCCCC | 0.123 | 0.00463 | 0.00635
AACAAAAAAG | 0.106 | 0.00927 | 0.0439
CCCCCAACCA | 0.118 | 0.00477 | 0.00503
CGCCCACCCC | 0.23 | 0.00913 | 0.00252
CCAACCACCC | 0.175 | 0.00624 | 0.00312
CTCCCACCAC | 0.11 | 0.00752 | 0.00599
AAAAAAGCGT | 0.276 | 0.0607 | 0.0512
ACCCCTCCAC | 0.11 | 0.00472 | 0.00419
CGCTTCATAC | 0.265 | 0.363 | 0.0012
CCACCGTCCC | 0.112 | 0.00491 | 0.00467
CCCCCGCACC | 0.146 | 0.00527 | 0.00419
CCACCCAACC | 0.151 | 0.00674 | 0.00551
AAAGCTATCC | 0.165 | 0.0786 | 0.00156
AAAAAAAAAG | 0.384 | 0.0474 | 0.0982
AGGGGGTGGG | 0.201 | 0.0107 | 0.00467
